Only a sample is shown.
aSyn UTR act – Activators via SNCA 5'UTR binding, MLPCN | alpha-synuclein 5'UTR reporter, activators screen | activity score, % (tested at 7.5 µM), hits read low | 7.1% of 300,000 active | AID 1814, 2009; in the data active = activity score below about -60%
* = called active by the depositor.

How did Cn1nccc1C(=O)OCC(=O)Nc1nc(-c2ccccc2)cs1 do in these assays?
aSyn UTR act: -126*

Results for Cc1ccc(N=Cc2ccc(N(C)C)cc2)cc1C ?
aSyn UTR act: -123*

How did CCn1nc(C(=O)OCC(=O)Nc2nc(-c3ccc(OC)cc3)cs2)c2ccccc2c1=O do in these assays?
aSyn UTR act: -116*

Results for Cc1ccc(-c2ccc(SCC(=O)NCC3CCCO3)nn2)cc1 (stereo unspecified) ?
aSyn UTR act: -85*

What do the screens show for `CCc1ccc(C(=O)NC2CCCCC2)s1`?
aSyn UTR act: -82*

What do the screens show for `O=C(/C=C/Nc1cccc(O)c1)c1ccccc1`?
aSyn UTR act: -180*

What do the screens show for `Nc1cc(Cl)ccc1Oc1ccc2ccccc2c1`?
aSyn UTR act: -138*

What do the screens show for `O=C(Nc1nc(-c2ccccn2)cs1)c1cccc(-n2cnnn2)c1`?
aSyn UTR act: 83

How did CCCCN1CC(O)=C(c2nc3ccccc3s2)C1=N do in these assays?
aSyn UTR act: -167*

How did CCOc1ccc(-c2cc(C(=O)N3CCN(c4ccccn4)CC3)c3ccccc3n2)cc1 do in these assays?
aSyn UTR act: -68*

How did O=C(Nc1ccccc1F)Nc1ccccc1F do in these assays?
aSyn UTR act: -239*

Results for Cc1ccc(C2=NN3C(C2)c2ccccc2OC32C(=O)Nc3ccccc32)cc1 (stereo unspecified) ?
aSyn UTR act: -148*

How did O=C(CCCc1ccccc1)Nc1cccc([N+](=O)[O-])c1 do in these assays?
aSyn UTR act: -161*

What do the screens show for `CC(C)CCOc1ccc(C(=O)NCCC(=O)N2CCOCC2)cc1`?
aSyn UTR act: -82*

How did On1c(-c2ccccc2)nc2ccc(Cl)cc21 do in these assays?
aSyn UTR act: -149*

Results for COCCNC(=O)c1ccc2c3n(nc2c1)-c1ccccc1CO3 ?
aSyn UTR act: -108*

How did COc1ccccc1/C=C/C(=O)Nc1ccc2c(c1)CCC2 do in these assays?
aSyn UTR act: -151*

What do the screens show for `Cc1ccc(/C=C2/CCc3c([nH]c4ccccc34)C2=O)cc1`?
aSyn UTR act: -180*

Results for N=c1c2c(-c3ccccc3)c(-c3ccccc3)n(Cc3ccccc3)c2ncn1CCO ?
aSyn UTR act: 61

How did CC1(C(=O)OCc2cc(=O)n3cc(Br)ccc3n2)CC1(Cl)Cl (stereo unspecified) do in these assays?
aSyn UTR act: -140*

What do the screens show for `COCCN1Cc2cccc(C(=O)Nc3cccc(-c4nc5ccccc5[nH]4)c3)c2C1=O`?
aSyn UTR act: -80*

What do the screens show for `COc1ccc(NC(=O)c2ccccc2NC(=O)CSc2ccccc2)cc1`?
aSyn UTR act: -79*

How did O=C(O)c1ccc(NC(=S)NC(=O)c2ccc3ccccc3c2)cc1 do in these assays?
aSyn UTR act: -64*

How did O=C(OC(c1ccccc1)c1nccc2ccccc12)c1cccc([N+](=O)[O-])c1 (stereo unspecified) do in these assays?
aSyn UTR act: -79*

How did Cc1cc(/C=C2\SC(=S)N(C)C2=O)c(C)n1-c1cccc(O)c1 do in these assays?
aSyn UTR act: -71*

How did CNc1nn(-c2cccc(Cl)c2)nc1N do in these assays?
aSyn UTR act: -97*

What do the screens show for `Nc1nnc(COc2ccc(Br)cc2Br)s1`?
aSyn UTR act: -98*

What do the screens show for `O=[N+]([O-])c1cccc(N2Cc3ccccc3C2)c1`?
aSyn UTR act: -113*

Results for CCOC(=O)Cc1csc(NC(=O)c2c(O)c3ccccc3n(CC(C)C)c2=O)n1 ?
aSyn UTR act: 75

How did Cc1oc(-c2ccc(-c3ccccc3)cc2)nc1CN1CCN(CC(=O)N(C)C)CC1 do in these assays?
aSyn UTR act: -143*

What do the screens show for `c1ccc(OCCCc2nc(-c3ccccn3)no2)cc1`?
aSyn UTR act: -85*

How did CCOC(=O)c1cccc(NC(=O)c2ccc(NC(=O)c3ccco3)cc2)c1 do in these assays?
aSyn UTR act: -67*

Results for O=C(CCSc1ccc(Cl)cc1)N1CCOCC1 ?
aSyn UTR act: -69*

Results for COc1cccc(C(=O)O/N=C(\N)c2ccc([N+](=O)[O-])cc2)c1 ?
aSyn UTR act: -164*

What do the screens show for `COc1ccc(C(=O)Nc2ccc(SC(F)F)cc2)cc1`?
aSyn UTR act: -160*

How did c1cncc(-c2noc(CC3CCCCC3)n2)c1 do in these assays?
aSyn UTR act: -87*

Results for O=C(CSc1nc2ccccc2o1)N/N=C/c1ccco1 ?
aSyn UTR act: -82*

What do the screens show for `Brc1ccc(-c2nnc(-c3ccco3)o2)cc1`?
aSyn UTR act: -146*

What do the screens show for `COc1ccc(NC(=O)COc2ccccc2)c(OC)c1`?
aSyn UTR act: -115*

Results for O=C(CSc1nc(O)c(Cc2ccccc2)c(=O)[nH]1)c1ccccc1 ?
aSyn UTR act: -63*

What do the screens show for `O=C1CCN(Cc2ccccc2)CCN1CCSc1ccccc1`?
aSyn UTR act: -78*

Results for Cc1cc(N2CCOCC2)nc2ccc(NC(=O)CCC(=O)N3CCC(C)CC3)cc12 ?
aSyn UTR act: -105*

What do the screens show for `COc1cc(/C=C(\C#N)c2nc3ccccc3[nH]2)ccc1OC(=O)c1ccco1`?
aSyn UTR act: -174*

What do the screens show for `O=C(Nc1cccnc1)c1ccc(-c2ccccc2)cc1`?
aSyn UTR act: -163*

Results for CC(=O)Oc1ccc2occ(C(=O)c3cccs3)c2c1 ?
aSyn UTR act: -175*

How did Cc1cccc(-c2nnc(NC(=O)c3cccs3)s2)c1 do in these assays?
aSyn UTR act: -113*

What do the screens show for `COC(=O)c1ccc(COc2ccccc2/C=C(\C#N)C(=O)Nc2c(C)cccc2C)cc1`?
aSyn UTR act: -82*

What do the screens show for `Cn1c(SCc2ccc3c(c2)OCO3)nnc1-c1ccccc1`?
aSyn UTR act: -80*

What do the screens show for `Nc1c(C(=O)c2ccc(F)cc2)oc2ccccc12`?
aSyn UTR act: -137*

Results for CCCSc1nsc(NC(=O)c2cccnc2OCC)n1 ?
aSyn UTR act: -72*

How did CC(=O)c1ccc(OCc2cc(C(=O)N(C)C3CCOC3)no2)cc1 (stereo unspecified) do in these assays?
aSyn UTR act: -130*

Results for Clc1ccccc1CN1CCN(/N=C/C=C\c2ccco2)CC1 ?
aSyn UTR act: -78*

How did Cc1ccc(-n2nnc(-c3cccnc3)n2)cc1 do in these assays?
aSyn UTR act: -117*

What do the screens show for `CCOc1ccc(NC(=O)CCc2c(C)nn(-c3ccc(N4CCCCC4)nn3)c2C)cc1`?
aSyn UTR act: -81*

Results for Cc1ccccc1OCC(O)CNC1CCC(NCC(O)COc2ccccc2C)CC1 (stereo unspecified) ?
aSyn UTR act: 99

Results for O=C(Nc1ccc(Cl)c(Cl)c1)Nc1ccc(N2CCCC2)c(S(=O)(=O)Nc2ccccc2Cl)c1 ?
aSyn UTR act: 95

How did COc1ccc2nc(N(CCN(C)C)C(=O)c3ccc4c(c3)OCCO4)sc2c1 do in these assays?
aSyn UTR act: -72*

Results for O=C(Nc1nc2ccc([N+](=O)[O-])cc2s1)C1CCCO1 (stereo unspecified) ?
aSyn UTR act: -153*

How did N#C/C(=C\c1cccs1)Sc1nc2ccccc2s1 do in these assays?
aSyn UTR act: -68*

What do the screens show for `CCOC(=O)N1CCN(C(=O)CCNS(=O)(=O)c2ccc3c(c2)c(=O)n(C)c(=O)n3C)CC1`?
aSyn UTR act: -153*

How did O=c1c2ccc([N+](=O)[O-])cc2ncn1CCOc1ccccc1 do in these assays?
aSyn UTR act: -69*
